The text below walks through data of PubChem BioAssay (EPA / NIEHS).

Some structures have more than one record in an assay (separate samples or runs), and their calls can disagree. Activity calls are given as the source filed them. The calls were made as follows: active = hit-call score of the fitted dose curve at least 0.9, where 1 is the maximum; inactive = score below 0.9.

Read-out in this test: Intercellular Adhesion Molecule 1 (ICAM1), ICAM1 (gene 3383)
In words: BSK_3C_ICAM1: BioMAP Diversity Plus: 3C Assay for Intercellular Adhesion Molecule 1 (ICAM1) Biomarker Activity (AID 2283003). Conditions: primary human endothelial cells (HUVEC); actives raise or lower the signal. Here is the method: BSK_3C is a cell-based, multiplexed-readout assay that uses umbilical vein endothelium, a human vascular primary cell, with measurements taken at 24 hours after chemical dosing in a 96-well plate.BSK_3C_ICAM1 is an assay component measured in the BSK_3C assay. It measures ICAM-1 antibody related to regulation of gene expression using ELISA technology.Data from the assay component BSK_3C_ICAM1 was analyzed into 1 assay endpoint. This assay endpoint, BSK_3C_ICAM1, was analyzed with bidirectional fitting relative to DMSO as the negative control and baseline of activity. Using a type of binding reporter, gain or loss-of-signal activity can be used to understand changes in the signaling as they relate to the gene ICAM1. Furthermore, this assay endpoint can be referred to as a primary readout, because this assay has produced multiple assay endpoints where this one serves a signaling function. To generalize the intended target to other relatable targets, this assay endpoint is annotated to the cell adhesion molecules intended target family, where the subfamily is Immunoglobulin CAM.
The levels of cell surface (or secreted, indicated by the prefix "s") biomarker endpoints were measured by ELISA. Overt cytotoxicity to cells in confluent adherent cultures (all systems other than the BT system) was assessed by measuring total protein levels using sulforhodamine B (SRB) staining in parallel cultures at the time of biomarker measurements, indicated as SRB endpoints. For proliferation assays for adherent cell types, individual cell types are cultured at sub-confluence and relative cell numbers quantified by SRB staining at time points optimized for each system (48 h: 3C and CASM3C systems; 72 h: BT and HDF3CGF systems; 96 h: SAg system). SRB was performed by staining cells with 0.1% SRB after fixation with 10% TCA and reading wells at 560 nm.Viability and proliferation of PBMC (T cells) was quantified by Alamar Blue reduction for the SAg and BT systems. For PBMC viability (referred to as PBMC Cytotoxicity within the assay endpoint names), cells were plated (75,000/well in a 96-well plate) and then chemical samples added for 1 h before addition of activators, SEB and TSST-1 (20 ng/mL final concentration each). Cells were incubated for 90 h. Then, Alamar Blue (20 uL/well) (Invitrogen, Cat DAL1100) was added for 6 h, and the plates were read with a fluorescence microplate reader at 546/580 nm (excitation/emission). For PBMC proliferation, cells were plated and activated as above but incubated for only 16 h prior to addition of Alamar Blue. Plates were read after 6 h.
As a reminder, the AC50 is the midpoint of the concentration-response curve, whichever way the signal moves. Take `O=C(OC1CCCCC1)c1ccccc1C(=O)OC1CCCCC1`: the AC50 is 14.6 µM (active).

On to `CCCCC(CC)CO[N+](=O)[O-]` (stereo not given), for which the outcome was inactive.

In the case of `Oc1c(I)cc(I)cc1I`, the result was inactive.

As for `C[C@@H]1C[C@@H]([C@H](O)CC2CC(=O)NC(=O)C2)C(=O)[C@@H](C)C1`, the AC50 was 12.5 µM (active).

For the compound `COP(=S)(OC)Oc1cc(Cl)c(Cl)cc1Cl`, the outcome was inactive.

As for `COC(=O)Cc1ccccc1`, the result was inactive.

In the case of `CN(C)N=O`, the result was inactive.

Take `CCOC(=O)/C=C(C)/C=C/C[C@@H](C)CCCC(C)C`: the AC50 is 30.2 µM (active).

Turning to `O=[N+]([O-])c1ccc(O)c([N+](=O)[O-])c1`, the result was inactive.

Consider `CC(C)c1ccc(CO)cc1`, for which the outcome was inactive.

As to `O=C(O)C(F)(F)C(F)(F)C(F)(F)C(F)(F)C(F)(F)C(F)(F)F`, the outcome was inactive.

On to `COc1cc(OC)nc(NC(=O)NS(=O)(=O)c2ncccc2C(=O)N(C)C)n1`, for which the outcome was inactive.

On to `Cc1ccccc1N`, for which the result was inactive.

As to `CCNc1nc(NC(C)(C)C)nc(SC)n1`, the result was inactive.

As to `CC(=O)OC(c1ccccc1)C(Cl)(Cl)Cl` (stereo not given), the outcome was inactive.

For the compound `O=C1C2(Cl)C3(Cl)C4(Cl)C(Cl)(Cl)C5(Cl)C3(Cl)C1(Cl)C5(Cl)C24Cl` (stereo not given), the concentration at half-maximal activity (AC50) was 10.8 µM (active).

Consider `O=[N+]([O-])c1ccc2c3c(cccc13)CC2`, for which the result was inactive.

`COP(=S)(OC)Oc1c(Cl)cc(C)cc1Cl`: the outcome was inactive.

Regarding `O=C(O)C(Cl)(Cl)Cl`, the result was inactive.

In the case of `CCC(C)(C)c1ccc(O)c(C(C)(C)CC)c1`, the AC50 is 12.4 µM (active).

As to `CC12CC1(C)C(=O)N(c1cc(Cl)cc(Cl)c1)C2=O` (stereo not given), the outcome was inactive.

`O=C(O)CCC(F)(C(F)(F)F)C(F)(F)F`: the outcome was inactive.

`C=C(C)C(=O)[O][Sn]([CH2]CCC)([CH2]CCC)[CH2]CCC`: the AC50 is 0.155 µM (active).

For the compound `CCC(=O)C(CC(C)N(C)C)(c1ccccc1)c1ccccc1` (stereo not given), the result was inactive.

As to `NC(=O)O`, the outcome was inactive.

With `BrCCBr`, the result was inactive.

`CC(C)(OO)c1ccccc1`: the result was inactive.

Turning to `Oc1cccc2cccnc12`, the outcome was inactive.

Take `C(=NC1CCCCC1)=NC1CCCCC1`: the AC50 was 29.6 µM (active).

With `CC(=O)C(Cl)C(=O)N(C)C` (stereo not given), the outcome was inactive.

For the compound `CC(C)(C)CC(C)(C)c1ccc(O)cc1`, the AC50 is 10.8 µM (active).

For the compound `CCCCCCCCC(=O)NCc1ccc(O)c(OC)c1`, the result was inactive.

As to `O=Cc1cccc(Oc2ccccc2)c1`, the result was inactive.

Take `Nc1ccc(-c2ccc(N)c(Cl)c2)cc1Cl`: the outcome was inactive.

`CCOP(=S)(OCC)SCSP(=S)(OCC)OCC`: the result was inactive.

In the case of `O=C(O)C(F)(F)C(F)(F)C(F)(F)C(F)(F)C(F)(F)C(F)(F)C(F)(F)C(F)(F)C(F)(F)C(F)(F)F`, the result was inactive and the AC50 is 29.8 µM (active).

On to `C[C@]12CCC(=O)C[C@@H]1CC[C@@H]1[C@@H]2CC[C@]2(C)[C@@H](O)CC[C@@H]12`, for which the outcome was inactive.

`COc1cc(-c2ccc(N)c(OC)c2)ccc1N`: the outcome was inactive.

Consider `O=C(Nc1ccc2[nH]ccc2c1)c1cc2cc(F)ccc2n1Cc1cccc(F)c1`, for which the AC50 is 13.7 µM (active).
